# Measurements as given in PubChem BioAssay AID463173 (ICCB-Longwood Screening Facility, Harvard Medical School, 2010).
# The whole screen tested about 52,000 compounds, of which about 4,300 (8.3%) were called active. Cut-off read from the data, not from the text of the source: active = survival mostly below about 52% (no sharp cut-off); inactive = mostly above about 56%. Only a selection was taken, and actives are over-represented in it overall.
# Test system: DeltatarO mutant
# Assay: S. aureus survival, RN4220 and DeltatarO strains – OD600, teichoic acid synthesis inhibitors, primary screen (AID 463173)
# Settings: S. aureus RN4220 wild type/DeltatarO growth, OD600, 18 h, stronger effect = lower value, screened at 18.75 µg/mL (by protocol)
row,SMILES,survival
1,CCCCC1CCC(CCCC(C)CCC(=O)O)CC1 (stereo not given),-4% (active)
2,CC1CCc2nc(NC(=O)COc3ccc(C(C)(C)C)cc3)sc2C1 (stereo not given),80% (inactive)
3,CCOC(=O)c1c(C)oc2nc(C)nc(NCCc3ccc(SC)cc3)c12,83% (inactive)
4,COc1cccc(C(=O)Nc2c(C(=O)Nc3ccc(F)cc3)oc3ccccc23)c1OC,60% (inactive)
5,COc1ccc(C(C(=O)NC2CCCC2)N(Cc2ccco2)C(=O)Cn2nc(C(F)(F)F)c3c2CCCC3)cc1 (stereo not given),91% (inactive)
6,Cc1ccc(-c2cc3nc(-c4ccccc4)cc(C(F)(F)F)n3n2)cc1,69% (inactive)
7,Cc1ccc(OCC(=O)Nc2cc(-c3nc4ccccc4[nH]3)ccc2C)c(C)c1,78% (inactive)
8,COC(=O)c1c(C)sc(-c2c(-c3ccc4c(c3)OCCO4)[nH]c3[nH]c(=O)[nH]c(=O)c23)c1O,50% (inactive)
9,Cc1ccc(NC(=O)Cn2c(=O)n(CCCCC(=O)NCc3ccccc3Cl)c(=O)c3ccccc32)cc1,83% (inactive)
10,Cc1ccc(NC(=O)c2nc(S(=O)(=O)Cc3cccc(C)c3)ncc2Cl)cc1,-3% (active)
11,COc1ccc(OC)c(NC(=O)CSC2=Nc3ccccc3C3=NC(CC(=O)NCc4ccc(F)cc4)C(=O)N23)c1 (stereo not given),52% (active)
12,Cn1nnc2c(NCc3ccccc3)ncnc21,32% (active)
13,Cc1c(Cl)cccc1NC(=O)CCn1c(=O)c2cccn2c2ccccc21,49% (inactive)
14,COc1ccccc1CCNC(=O)c1cccn1-c1nnc(N2CCCC2)s1,93% (inactive)
15,CC(C)(C)c1ccc(OCC(=O)Nc2ccc(C(=O)OC3CCCCC3)cc2)cc1,71% (inactive)
16,CCS(=O)(=O)N1CCc2cc(C(=O)Nc3cc([N+](=O)[O-])ccc3C)ccc21,40% (active)
17,NCc1nc2cccnc2n1Cc1ccccc1Cl,81% (inactive)
18,O=C(NCCc1ccc(Cl)cc1)c1ccco1,98% (inactive)
19,CCc1nc2ccccc2n2c(-c3ccccc3)c3c(=O)n(C)c(=O)n(C)c3c12,75% (inactive)
20,COc1ccc(-c2nc(C)c(CCNC(=O)C(=O)Nc3c(C)cccc3C)s2)cc1OC,85% (inactive)
21,Cc1ccc(S(=O)(=O)Nc2cccc(-c3ccc(N4CCCCC4)nn3)c2)s1,76% (inactive)
22,Cn1nc(C(=O)N2CCN(c3cccc(Cl)c3)CC2)c2c1-c1ccccc1S(=O)(=O)C2,37% (active)
23,Cc1ccc(Nc2cc(C)nc3nc(Cc4ccc(Cl)cc4)nn23)cc1,52% (inactive)
24,COC(=O)c1c(C)sc(-c2c(-c3ccc(F)cc3)[nH]c3[nH]c(=O)[nH]c(=O)c23)c1O,116% (inactive)

row,SMILES,survival
1,Cc1c(Cl)cccc1NC(=O)Nc1nnc(N2CCCCCC2)s1,84% (inactive)
2,CC(=O)N1CCCC1c1nc2ccccc2n1Cc1ccccc1C (stereo not given),69% (inactive)
3,CC(C)CN(c1ccccc1)S(=O)(=O)c1nnc(NC(=O)C2CCCCC2)s1,51% (inactive)
4,COC(=O)c1c(SCC(=O)Nc2cccc(C(F)(F)F)c2)[nH]c2ccccc2c1=O,82% (inactive)
5,O=C(c1ccc(F)cc1)N1CCN(CCc2ccncc2)CC1,84% (inactive)
6,CS(=O)(=O)c1ccc(-c2nnc(NC(=O)c3ccc4c(c3)OCCO4)o2)cc1,60% (inactive)
7,CCc1ccc(NC(=O)c2sc3nc4c(cc3c2N)CN(CC)CC4)cc1,49% (active)
8,Cc1cc(C)cc(OC(C)C(=O)Nc2nonc2-c2ccc(Br)cc2)c1 (stereo not given),14% (active)
9,COc1ccc2oc(=O)c(C(=O)NCCc3c(C)[nH]c4c(Cl)cccc34)cc2c1,62% (inactive)
10,CCc1ccccc1NC(=O)CSc1nnc(-c2nonc2NC(C)=O)n1C,52% (inactive)
11,Cc1ccccc1CS(=O)(=O)Cc1ccc(C(=O)NCCc2ccccc2)o1,86% (inactive)
12,Cc1ccc(NC(=O)CN2C=NS(=O)(=O)c3ccccc32)c(C)c1,99% (inactive)
13,CC(C)c1ccc2occ(CC(=O)Nc3ccccc3Cl)c2c1,85% (inactive)
14,CC1CCC(NC(=O)c2ccc3c(c2)N(Cc2ccccc2)C(=O)c2ccccc2S3(=O)=O)CC1 (stereo not given),115% (inactive)
15,CCCCNS(=O)(=O)c1ccc(NC(=O)c2c(-c3ccccc3)noc2C)cc1,101% (inactive)
16,Cc1ccc(-c2c(C(=O)NCCc3ccc(Cl)cc3)oc(=O)c3ccccc23)cc1,51% (inactive)
17,Cc1cc(Nc2ccc(C)c(C)c2)n2cnnc2n1,94% (inactive)
18,Cc1ccc(-c2cn3nc(N4CCCC(C(=O)NCc5ccc(F)cc5)C4)sc3n2)cc1 (stereo not given),86% (inactive)
19,O=C(c1cc(-c2cccc(Cl)c2)on1)N1CCCCC1,46% (active)
20,S=c1[nH]nc(CCCOc2ccc(Cl)cc2Cl)o1,54% (inactive)
21,COc1cccc(OCCSc2nc3ccccc3n2CC(=O)N2CCOCC2)c1,44% (active)
22,O=C(NCCO)c1ccc(-c2nnc(Nc3ccc(OC(F)(F)Cl)cc3)c3ccccc23)cc1,72% (inactive)
23,COc1cccc(NC(=O)CSc2nc3ccccc3n2C)c1,37% (active)
24,CCOc1ccc2oc(=O)cc(CN3CCN(C(=O)c4cccc(Cl)c4)CC3)c2c1,66% (inactive)

row,SMILES,survival
1,Cc1ccccc1NC(=O)c1sc2nc(-c3ccncc3)ccc2c1N,39% (inactive)
2,Cc1ccc(CCNC(=O)CCCc2nnc3n(C)c(=O)c4sccc4n23)cc1,86% (inactive)
3,Cc1ccc(NC(=O)CC2Nc3cccc4cccc(c34)NC2=O)cc1 (stereo not given),61% (inactive)
4,COC(=O)c1ccc2c(c1)N(CC(=O)Nc1cccc(Cl)c1C)C(=O)c1ccccc1S2,74% (inactive)
5,COC(=O)c1c(NC(=O)c2ccccc2C(=O)O)sc2c1CCCC2,92% (inactive)
6,CCOC(=O)c1c(C)sc(-c2c(-c3cccc(Cl)c3)[nH]c3c2c(=O)n(C)c(=O)n3C)c1O,113% (inactive)
7,O=C(Nc1cccc(C(F)(F)F)c1)c1ccc2snnc2c1,111% (inactive)
8,COc1ccc(C2c3c(-c4c(C)cc(C)cc4O)n[nH]c3C(=O)N2Cc2ccco2)cc1 (stereo not given),0% (active)
9,CCCCn1c(SCC(=O)c2ccccc2)nc2sc3c(c2c1=O)CCCC3,44% (active)
10,CNC(=O)CSc1ncnc2sc3c(c12)CCCC3,80% (inactive)
11,COc1ccc(CNC(=O)c2cnc3sc(N4CCCCCC4)nn3c2=O)cc1,101% (inactive)
12,COc1cccc2c1cc1c(=O)n(CC(=O)N3CCN(c4ccc(F)cc4)CC3)nc(C)n12,87% (inactive)
13,Cc1cc(Cl)ccc1NC(=O)C(=O)NCc1ccco1,135% (inactive)
14,COc1cc([N+](=O)[O-])ccc1NC(=O)N1CCC2(CC1)Nc1cc(F)ccc1-n1cccc12,46% (active)
15,CNC(=O)CN(C1CCCCC1)S(=O)(=O)c1ccc(C)cc1,75% (inactive)
16,CCc1ccc(S(=O)(=O)c2nnn3c2nc(N2CCCC(C)C2)c2cc(Cl)ccc23)cc1 (stereo not given),63% (inactive)
17,CCc1cc(C=Nc2ccccc2)c(O)s1,98% (inactive)
18,Fc1ccc(C(NCCc2ccc(Cl)cc2)c2nnc(-c3ccccc3)o2)c(Cl)c1 (stereo not given),-2% (active)
19,CCc1ccc(-n2c(=O)c3cccnc3n2CC(=O)Nc2ccccc2C(F)(F)F)cc1,71% (inactive)
20,COc1cc(-c2nnc(SCC(=O)Nc3cccc(C#N)c3)o2)cc(OC)c1OC,110% (inactive)
21,COc1ccc(N(CC(=O)NCc2ccc(F)cc2)S(=O)(=O)c2c(C)noc2C)cc1,82% (inactive)
22,Cc1ccc2nc(-c3ccc(O)cc3)c(Nc3ccc(Cl)cc3)n2c1,59% (inactive)
23,CCCn1c(=O)n(-c2cc(Cl)c(OC)cc2OC)c(=O)c2c3c(sc21)CN(C(C)=O)CC3,62% (inactive)
24,CCN(c1ccc(Cl)cc1)S(=O)(=O)c1nnc(NC(=O)C2CCCCC2)s1,74% (inactive)

row,SMILES,survival
1,CNS(=O)(=O)c1ccc(NC(=O)c2cnn3c(C(F)F)cc(-c4ccccc4)nc23)cc1,66% (inactive)
2,CCc1ccc2occ(CC(=O)Nc3c(C(=O)Nc4ccc(OC)cc4)oc4ccccc34)c2c1,84% (inactive)
3,Cc1ccc(Cn2c(CNC(=O)Cc3cccc([N+](=O)[O-])c3)nc3cccnc32)cc1,70% (inactive)
4,CCCCNC(=O)CSc1nc2n[nH]c(C)c2c(=N)n1-c1ccccc1CC,89% (inactive)
5,CCN(CC)CCNC(=O)c1sc2nc(C)cc(C)c2c1-n1cccc1,86% (inactive)
6,COc1ccc(CCn2c(=O)c3cccnc3n(CC(=O)Nc3c(C)cc(C)cc3C)c2=O)cc1OC,90% (inactive)
7,COc1ccc(C2CC(=O)c3cc(-c4nc(-c5cccc([N+](=O)[O-])c5)cs4)c(=O)n(-c4ccc(OC)cc4)c3C2)cc1 (stereo not given),57% (inactive)
8,Cc1ccc(C(=O)CSc2nc(-c3ccccc3)nc3c2CCCC3)cc1C,15% (active)
9,O=C(NCCc1ccccc1)c1ccc2c(c1)N(Cc1ccc(Cl)cc1)C(=O)c1ccccc1S2(=O)=O,89% (inactive)
10,COC(=O)c1ccc(NS(=O)(=O)c2ccc3[nH]c4c(c3c2)CCCCC4)cc1,91% (inactive)
11,COc1ccc(OC)c(S(=O)(=O)N2CCC(n3c(C)nc4cccnc43)CC2)c1,73% (inactive)
12,Cc1nc2nc(SCC(=O)O)nn2c(C)c1Cc1c(F)cccc1Cl,93% (inactive)
13,CCn1c(SCC(=O)Nc2ccc(C)c(C)c2)nnc1-c1nonc1NC(C)=O,110% (inactive)
14,COc1ccc(C(=O)Nc2ccc(NC(=O)c3cccs3)cc2)cc1OC,72% (inactive)
15,Cc1coc2c(C)c3oc(=O)c(CCC(=O)N4CCCCC4)c(C)c3cc12,44% (active)
16,COC(=O)c1cc(NC(=O)CCc2c(C)nc3cc(-c4ccccc4)nn3c2C)cc(C(=O)OC)c1,118% (inactive)
17,Fc1ccc(N2CCN(c3ncnc4onc(-c5ccc(Cl)cc5)c34)CC2)cc1,65% (inactive)
18,CSc1ccc(CCNC(=O)CCc2c(C)nc3c(c(C)nn3-c3ccc(C)c(C)c3)c2C)cc1,91% (inactive)
19,CC(=O)c1ccc(NC(=O)CSc2ccc(-c3cccs3)nn2)cc1,126% (inactive)
20,CC(C)CCNC(=O)C(=O)Nc1c2c(nn1-c1ccccc1)CS(=O)(=O)C2,77% (inactive)
21,CCOC(=O)c1cnc2c(ccc3ccccc32)c1Nc1ccc(OCC)cc1,5% (active)
22,O=C(CN1C(=O)CCSc2ccc(S(=O)(=O)N3CCCC3)cc21)Nc1cccc(F)c1,72% (inactive)
23,Cc1cccc(C2CC(=O)Nc3cc4c(cc32)OCO4)c1 (stereo not given),77% (inactive)
